These results are taken from ChEMBL document CHEMBL3988442, “University of Dundee, Small-Polar-MMV Screening Library” (2021).

Among all 48,000 compounds or so, about 13,000 (27%) showed an effect of 50% or more. The list shows a part of the results.

The test system of this assay is Wolbachia pipientis. The experiment in a line: Anti-Wolbachia Cell-Based Screen. The class given is functional. Further details: scale not given: in the data most compounds retested in dose-response had high values. As to conditions: 5 µM.
As to `CN(C(=O)C1CC(=O)N(CCc2ccccc2)C1)c1nccs1` (configuration not stated), the “Percent Effect” value is reported as 3.016%.

For the compound `O=C(NCCn1ccnc1)NCC(c1ccco1)N1CCCC1` (configuration not stated), the “Percent Effect” value was determined as 107.9%.

Take `CN1CC2(CCN(C(=O)c3ccc4c(=O)n(C)cnc4c3)CC2)CC1=O`: the “Percent Effect” value is -1.826%.

Consider `CCC(O)C1CCN(C(=O)Nc2nc(-c3ccccc3)ns2)CC1` (configuration not stated), for which the “Percent Effect” value was -13.79%.

Turning to `Cc1nn(C)c(Cl)c1C1CCCN1C(=O)c1ccnc(N(C)C)c1` (configuration not stated), the “Percent Effect” value is on record as 115.9%.

Take `CCC[C@@H]1CN(Cc2ccc3c(c2)OCCO3)C[C@H]1C(=O)O`: the “Percent Effect” value is -6.164%.

For `CCn1cc(CN(C)S(=O)(=O)N2CCCC2c2ccco2)cn1` (configuration not stated), the “Percent Effect” value is -4.974%.

As to `CCN(Cc1ccc(C#N)cc1F)C(=O)C(C)(C)C`, the “Percent Effect” value is 4.691%.

For the compound `COc1ccc(CCC2CCCN(C(=O)CCc3cc(O)no3)C2)cc1` (configuration not stated), the “Percent Effect” value is 6.592%.

Consider `COc1cccc(C2C3=C(COC3=O)Nc3[nH]nc(C)c32)c1OC` (configuration not stated), for which the “Percent Effect” value is listed as 3.331%.

Turning to `Cc1nnc2n1CCN(C(=O)c1cc(Cl)c(Cl)n1C)C2`, the “Percent Effect” value stood at -5.044%.

`Cc1ccnc(OC[C@]23COC[C@H]2CN(C(=O)c2ncccn2)C3)n1`: the “Percent Effect” value is 94.44%.

`O=C1NCC2(CCCN(Cc3ccc(Cl)s3)C2)Oc2ccccc21` (configuration not stated): the “Percent Effect” value is 7.994%.

In the case of `Cn1cnnc1SCC(=O)N1C[C@H]2CC[C@@H]1CN(Cc1cccnc1)C2`, the “Percent Effect” value is recorded as -4.246%.

Consider `CCS(=O)(=O)N1CCC2(CN(C(=O)c3cn(C)cn3)C2)C1`, for which the “Percent Effect” value was determined as -4.508%.

For the compound `CCNC(=O)[C@@H]1C[C@H](NC(=O)c2cncnc2C)CN1CCCSC`, the “Percent Effect” value turned out to be -8.18%.

For the compound `CC(C)CN(Cc1ccc(-n2cncn2)cc1)Cc1ccccn1`, the “Percent Effect” value is listed as 111.5%.

For the compound `CCC1c2cccn2CCN1C(=O)c1ccc2nonc2c1` (configuration not stated), the “Percent Effect” value was found to be -3.198%.

For `CC(C)NC(=O)Nc1ccccc1CN1CCOCC1`, the “Percent Effect” value is listed as 8.436%.

As for `CS(=O)(=O)N[C@@H]1CCN(Cc2nccs2)[C@H]1Cc1ccncc1.O=C(O)C(F)(F)F.O=C(O)C(F)(F)F`, the “Percent Effect” value was -21.66%.

Take `Cc1cc(CN(C)C(=O)c2cc3c([nH]c2=O)CCCC3=O)no1`: the “Percent Effect” value came to -8.225%.

In the case of `CC(=O)c1cnc(NCCN2CCCC(c3ccccc3)C2)nc1C` (configuration not stated), the “Percent Effect” value was 111.1%.

In the case of `CCn1ccnc1C1CCN(C(=O)C(O)c2ccc(Cl)cc2)CC1` (configuration not stated), the “Percent Effect” value is -5.147%.

Take `COc1ccc(CCC2CCCCN2)cc1.Cl` (configuration not stated): the “Percent Effect” value stood at 100.4%.

On to `CCN1CCN(C(=O)c2ccc3c(c2)OCC(=O)N3)[C@H]2CS(=O)(=O)C[C@H]21`, for which the “Percent Effect” value was -0.2208%.

On to `CCCC(=O)Nc1cc(C(=O)NC(C)Cc2ccncc2)ccc1C` (configuration not stated), for which the “Percent Effect” value was 2.128%.

On to `Cc1ncc(C(=O)NCCNc2ncccn2)s1`, for which the “Percent Effect” value is recorded as 110.1%.

For the compound `O=C(C1CC1)N1CCCN(c2ncnc3c2CCNCC3)CC1`, the “Percent Effect” value is -5.367%.

With `Cc1csc(N(C)C(=O)C2CC(=O)N(c3ccccc3Cl)C2)n1` (configuration not stated), the “Percent Effect” value was determined as 9.936%.

For `CC(C)n1nc(CN(C)C)c2c1CN(CC1CC1)CC2.O=C(O)C(F)(F)F.O=C(O)C(F)(F)F`, the “Percent Effect” value is reported as -1.133%.

As for `O=C1C(NCc2cccc(O)c2)CCN1Cc1ccccc1` (configuration not stated), the “Percent Effect” value is listed as 0.7589%.

As for `CCOCC(=O)NCCCn1ccnc1-c1ccccc1`, the “Percent Effect” value was determined as 90.19%.

On to `Cn1cc(C[C@H]2[C@H](O)CCN2C(=O)C2CCOCC2)cn1`, for which the “Percent Effect” value is given as -4.576%.

Regarding `CCC(C)(N)c1nc(C(C)C)cc(=O)[nH]1.Cl` (configuration not stated), the “Percent Effect” value is listed as -2.59%.

Take `Cn1cnc(S(=O)(=O)N2CC3(CCN(c4ccccc4)C3)C2)c1.O=C(O)C(F)(F)F`: the “Percent Effect” value is 94.4%.

`Cc1cc(-c2nn(C)c(Cl)c2CN2CC[C@@](O)(C3CCC3)[C@H](C)C2)no1`: the “Percent Effect” value is 9.361%.

For `Cn1cc(CNC(=O)C2CCCN(Cc3cccc(F)c3)C2)cn1` (configuration not stated), the “Percent Effect” value was -5.601%.

For `Cc1nccn1CCCN1CCCC(c2nccn2C)C1` (configuration not stated), the “Percent Effect” value is 103.4%.

`Cc1ccccc1OC1CCN(C(=O)CNC(=O)N(C)C)CC1`: the “Percent Effect” value was 13.16%.

In the case of `CN(C)Cc1ccnc(C2CCCN2Cc2cccc(F)c2F)n1` (configuration not stated), the “Percent Effect” value came to 111%.

As to `O=C(CCc1nc(Cl)n[nH]1)N1C[C@@H](CN2CCCCC2)[C@@H](CO)C1`, the “Percent Effect” value is recorded as 12.3%.

As to `NCC1Cc2cc(-c3cnccn3)cc(Cl)c2O1` (configuration not stated), the “Percent Effect” value is given as 3.613%.

As to `C/C(NC(=O)c1ccco1)=C1/C(=O)C[C@@H]2[C@H]1C2(C)C`, the “Percent Effect” value was determined as 112.1%.

Turning to `CCC(=O)N(C)Cc1cccc(OC(C)C)c1`, the “Percent Effect” value turned out to be -5.096%.

For `Cc1ccccc1C(=O)N1C[C@@H]2CCN(c3cccnc3)C[C@@H]2C1.O=C(O)C(F)(F)F`, the “Percent Effect” value is given as 9.875%.

Take `Cc1ncsc1CCC(=O)N1CCn2cccc2C1c1cccnc1` (configuration not stated): the “Percent Effect” value is on record as 2.617%.

For `CC(C)COC(C)C(=O)NCc1cc(F)cc(F)c1` (configuration not stated), the “Percent Effect” value was -4.135%.

Take `CC(C)n1ccc(=O)nc1SC1CCN(c2ccccc2F)C1=O` (configuration not stated): the “Percent Effect” value is given as -4.763%.

On to `CC(COc1ccccc1)NCc1nncn1C1CCCCC1` (configuration not stated), for which the “Percent Effect” value is listed as -38.9%.

With `O=C(NCCSC1CCCC1)c1c(F)cccc1F`, the “Percent Effect” value is listed as 10.15%.

Regarding `CCOc1ccc(C#N)cc1NCC(=O)Nc1cc(C)no1`, the “Percent Effect” value worked out at 4.952%.

Regarding `CCN1CC(C(=O)NC(C)(C)CC(C)(C)C)CC1=O` (configuration not stated), the “Percent Effect” value is 2.297%.

Consider `COc1c(C)cnc(CNC(=O)c2cnc3onc(C)c3c2)c1C`, for which the “Percent Effect” value worked out at 104.5%.

On to `O=C(NCC1CCCO1)c1cc(-c2cccnc2)c2cnccc2n1` (configuration not stated), for which the “Percent Effect” value was found to be 70.74%.

In the case of `Cc1cccc(C2CCCN2Cc2nc(N)nc(N(C)C)n2)c1C` (configuration not stated), the “Percent Effect” value is reported as 140.3%.

`Cc1ccc2nc3n(c2c1)[C@@H](CNCc1nccs1)COC3`: the “Percent Effect” value is listed as -1.407%.

`CN(CC(=O)Nc1ccncc1)C1CCCN(c2cccnn2)C1` (configuration not stated): the “Percent Effect” value was determined as 95.39%.

Regarding `Cc1cc(C)n(C2CCCN(C(=O)c3cc(C4CC4)on3)C2)n1` (configuration not stated), the “Percent Effect” value is given as 8.092%.

For the compound `Cc1nc(-c2cccc(N3CCC(N4CCCC4)CC3)c2)cs1`, the “Percent Effect” value was determined as -1.882%.

For the compound `Cc1cc(NCC2CCN(c3ccccc3)C2)n2ncnc2n1` (configuration not stated), the “Percent Effect” value is given as 0.02222%.

`CN(C)CCN1CCC(NC2CSCCc3ccccc32)CC1` (configuration not stated): the “Percent Effect” value is -11.44%.

As to `Cc1cc(NC2CCN(Cc3ccccn3)CC2)n2nc(C)c(C)c2n1`, the “Percent Effect” value stood at 3.019%.

Consider `Cc1cc(S(=O)(=O)N2CCCc3ccc(F)cc32)sc1C(=O)O`, for which the “Percent Effect” value turned out to be -10.9%.

In the case of `CN1CCCC(N(C)C(=O)c2ccc(NC(=O)c3ccc[nH]3)cc2)C1` (configuration not stated), the “Percent Effect” value is -8.212%.

Consider `O=C(O)c1cccnc1CN1CCCC1CCc1ccccc1` (configuration not stated), for which the “Percent Effect” value came to 101.7%.

On to `Cc1ccc(C(=O)N2CC3(CCNCC3)c3cc(Cl)ccc32)cn1.O=C(O)C(F)(F)F.O=C(O)C(F)(F)F`, for which the “Percent Effect” value was determined as 107.7%.

Regarding `CN(C)C(=O)c1cc2ncc(C(=O)NC3CC3)cc2n1C`, the “Percent Effect” value turned out to be 122.1%.

On to `O=c1oc(-c2ccc(F)cc2)nn1CC1CCCCO1` (configuration not stated), for which the “Percent Effect” value is recorded as -16.49%.

As for `Cc1cc(C2CCCN2C(=O)COc2ccc(CC#N)cc2)on1` (configuration not stated), the “Percent Effect” value is given as -5.28%.

For `CCC(C)(C)NC(=O)c1ccc(NC(=O)NCc2cc(C)on2)cc1`, the “Percent Effect” value was determined as -5.404%.

With `NC(=O)CN1C(=O)CO[C@H]2CN(Cc3ccccc3)C[C@H]21`, the “Percent Effect” value is -7.855%.

`O=C(c1ccc(SC(F)(F)F)cc1)N1CCOCC1c1ncon1` (configuration not stated): the “Percent Effect” value is reported as -6.89%.

In the case of `CCc1nc(C)sc1CN1CC[C@@](O)(CCOC)[C@H](C)C1`, the “Percent Effect” value amounted to 97.23%.

With `O=C(c1c[nH]c(=O)c(Cl)c1)N1C[C@@H]2CC[C@H](C1)N(Cc1ccccc1)C2`, the “Percent Effect” value was -15.02%.

For the compound `COc1ccc(CNC2CCCc3nc(N(C)C)ncc32)c(OC)c1` (configuration not stated), the “Percent Effect” value was 113.1%.

Turning to `O=C(NCc1ccccc1)N1CCC(Oc2ncccc2Cl)CC1`, the “Percent Effect” value turned out to be 6.296%.

In the case of `O=C(NCCNc1ncccn1)C1CCN(CC(F)(F)F)CC1`, the “Percent Effect” value is listed as 1.799%.

Regarding `Cc1cc(C(=O)NC2CC(=O)N(C(C)C)C2=O)c(C)n1C(C)C` (configuration not stated), the “Percent Effect” value was determined as -25.95%.

As for `CNC(=O)[C@@]12CCC3(CCN(S(=O)(=O)C4CC4)CC3)[C@@H]1CN(C(C)=O)C2`, the “Percent Effect” value is reported as 108%.

As to `O=C1CCC(C(=O)N2CCOC(Cc3cccc4ccccc34)C2)=NN1` (configuration not stated), the “Percent Effect” value is on record as -9.724%.

Consider `CC(C)N(Cc1cccnc1)C(=O)CSc1ccc(C#N)cc1`, for which the “Percent Effect” value stood at -11.42%.

Turning to `COCC1CN(S(=O)(=O)N(C)C)Cc2ncn(CC3CC3)c21.O=C(O)C(F)(F)F` (configuration not stated), the “Percent Effect” value was 108.7%.

As to `Cc1ccc(CN(C)Cc2nc3c(cnn3C)c(=O)[nH]2)o1`, the “Percent Effect” value was found to be 10.6%.

In the case of `Cc1cnn(CCNCC(O)COc2cccc(C(F)(F)F)c2)c1` (configuration not stated), the “Percent Effect” value is given as -5.996%.

With `CN(C)CC(=O)N1Cc2nc(C(=O)NCc3ccncc3)oc2C1`, the “Percent Effect” value was -11.57%.

On to `Cc1nc(CN2CCN(C(=O)c3cc(C4CC4)on3)CC2)cs1`, for which the “Percent Effect” value is reported as -4.93%.

Regarding `Cc1cncc(C(=O)N2CCO[C@H]3[C@H](OCCN(C)C)CC[C@@H]32)c1.O=C(O)C(F)(F)F.O=C(O)C(F)(F)F`, the “Percent Effect” value is listed as 111.8%.

On to `CCC(CNC(=O)c1cc(CC(C)C)nn1C)N(C)CC` (configuration not stated), for which the “Percent Effect” value is -16.5%.

As for `O=C(NC1CCOCC1)C1CC(=O)N(Cc2ccccn2)C1` (configuration not stated), the “Percent Effect” value is -4.932%.

Consider `CNC(=O)[C@H]1C[C@@H]2CN(Cc3ccc(OC)cc3)C[C@H]1O2.O=C(O)C(F)(F)F`, for which the “Percent Effect” value stood at 98.44%.

Consider `O=C(c1ccoc1)N1CCC2(CC1)COC(COCc1ccccn1)C2` (configuration not stated), for which the “Percent Effect” value was 4.399%.

With `CCN(C(=O)CN1CCC(c2n[nH]c(C3CC3)n2)CC1)C1CC1`, the “Percent Effect” value was 20.34%.

Regarding `Cn1cc(CCNC(=O)N2CCCc3c(F)cccc32)cn1`, the “Percent Effect” value was -24.48%.

In the case of `Cc1cccc(OCCNC(=O)C(C)S(=O)(=O)c2ccccn2)c1` (configuration not stated), the “Percent Effect” value was 5.338%.

For `O=c1[nH]nc2nc(N3CCCC3)ccn12`, the “Percent Effect” value amounted to -11.65%.

For the compound `CCN(Cc1ccc2c(c1)OCO2)Cc1nc2c(cnn2C)c(=O)[nH]1`, the “Percent Effect” value was found to be 112.4%.

As to `OC(COCc1ccccc1F)CN1CCc2c(ncn2C2CC2)C1` (configuration not stated), the “Percent Effect” value is recorded as -3.372%.
